In ChEMBL document CHEMBL3988442, “University of Dundee, Small-Polar-MMV Screening Library” (2021):
The campaign covered roughly 66,000 compounds. About 960 (1.5%) showed an effect of 50% or more. The sample as a whole holds a higher share of strong results than the screen did.

Test system: Trypanosoma brucei
Assay: Trypanosoma brucei 72 hour study
Format: functional, organism-based
Design: scale not given: in the data most compounds retested in dose-response had high values

## Cc1ccc2c(c1)C(=O)NCC1(CCN(C(=O)c3ccccn3)CC1)O2
30.3 µM, […]
  Percent Effect: 1.622%

## CCN1C(=O)CC(c2ccccc2)C12CCN(CC1CCOCC1)CC2.O=C(O)C(F)(F)F (centres undefined)
30.3 µM, […]
  Percent Effect: 16.26%

## CNc1ncc2c(n1)CN(CCc1ccccc1)C2=O
30 µM, 30.03 µM
  Percent Effect: 0.2551%

## COc1ccccc1OC1CCN(Cc2cnc(N(C)C)nc2)CC1
30 µM, 30.03 µM
  Percent Effect: 59.89%

## COCc1ncc(CN2CCC(Oc3ccccc3OC)CC2)cn1
30 µM, 30.03 µM
  Percent Effect: -7.671%

## COc1ccccc1OC1CCN(Cc2ccc(N(C)C)nc2)CC1
30 µM, 30.03 µM
  Percent Effect: 16.29%

## C[C@@H]1C(=O)NC[C@H]2CN(Cc3ccc4c(c3)OCO4)C[C@H]21.O=C(O)C(F)(F)F
30.3 µM, […]
  Percent Effect: -39.22%

## Cn1cccc1CN1CCC2(CC1)CN(c1ccccc1)C(=O)CO2.O=C(O)C(F)(F)F
30 µM, 30.03 µM
  Percent Effect: -21.68%

## CCCn1ccc(C(=O)N2CCOC(c3nc(-c4cccs4)no3)C2)n1 (centres undefined)
30 µM, 30.03 µM
  Percent Effect: 67.6%

## CCCn1cc(C(=O)N2CCOC(c3nc(-c4cccs4)no3)C2)cn1 (centres undefined)
30.3 µM, […]
  Percent Effect: 19.04%

## CCn1ccc(C(=O)N2CCOC(c3nc(-c4cccs4)no3)C2)n1 (centres undefined)
30.3 µM, […]
  Percent Effect: 21.37%

## Cc1csc(CN2CCC3(CC2)COC(COCC2CC2)C3)n1.O=C(O)C(F)(F)F (centres undefined)
30.3 µM, […]
  Percent Effect: -1.163%

## COc1nn(C)c2c1CCCN(C(=O)c1ccc3c(c1)OCO3)C2.O=C(O)C(F)(F)F
30 µM, 30.03 µM
  Percent Effect: -20.99%

## CC(=O)N1CCN(c2cc(CCN)nc(C3CC3)n2)CC1.Cl
30.3 µM, […]
  Percent Effect: 1.602%

## COCCN1C[C@@H]2CN(Cc3ccc(F)cc3)C[C@@H]2C1=O.O=C(O)C(F)(F)F
30.3 µM, […]
  Percent Effect: -7.407%

## O=C(O)C(F)(F)F.O=C1[C@H]2CN(Cc3ccco3)C[C@H]2CN1c1ccsc1
30 µM, 30.03 µM
  Percent Effect: 73.83%

## O=C(O)C(F)(F)F.O=C1[C@H]2CN(Cc3ccc(F)cc3)C[C@H]2CN1c1ccsc1
30 µM, 30.03 µM
  Percent Effect: 14.65%

## O=C(O)C(F)(F)F.O=C1[C@H]2CN(Cc3cccs3)C[C@H]2CN1c1ccsc1
30 µM, 30.03 µM
  Percent Effect: 27.72%

## CCOCCCn1c(NC(=O)c2cnc(C)s2)nc2ccccc21
10 µM
  Percent Effect: -28.52%

## CCOCCCn1c(NC(=O)c2cnc(C)cn2)nc2ccccc21
10 µM
  Percent Effect: -41.49%

## CCOCCCn1c(NC(=O)c2ccc(C)nc2)nc2ccccc21
30 µM, 30.03 µM
  Percent Effect: 8.402%

## CCOCCCn1c(NC(=O)c2scnc2C)nc2ccccc21
30 µM, 30.03 µM
  Percent Effect: 105.1%

## CCOCCCn1c(NC(=O)c2ccnc(C)n2)nc2ccccc21
10 µM
  Percent Effect: -13.79%

## CCN(CC)CCn1c(NC(=O)c2scnc2C)nc2ccccc21
10 µM
  Percent Effect: 84.6%

## CCOCCCn1c(NC(=O)c2cnn(C)c2)nc2ccccc21
30 µM, 30.03 µM
  Percent Effect: 64.95%

## CCCn1c(NC(=O)CNC(=O)OCC)nc2ccccc21
30 µM, 30.03 µM
  Percent Effect: -18.3%

## CCOCCCn1c(NC(=O)c2cc(C)on2)nc2ccccc21
10 µM
  Percent Effect: -33.65%

## Cc1noc(C)c1CN1CCOCC12CCN(c1ncccn1)CC2.O=C(O)C(F)(F)F
30.3 µM, […]
  Percent Effect: -79.15%

## O=C(O)C(F)(F)F.O=C1CCC2(CCCN(CCc3ccccc3)C2)N1Cc1cccnc1 (centres undefined)
30.3 µM, […]
  Percent Effect: -16.68%

## CN(C)C(=O)[C@H]1C[C@@H]2CN(S(=O)(=O)Cc3ccccc3)C[C@H]1O2
30 µM, 30.03 µM
  Percent Effect: 24.58%

## COc1ccc(CN2CCO[C@H]3[C@H](OCc4ccncc4)CC[C@@H]32)cc1.O=C(O)C(F)(F)F.O=C(O)C(F)(F)F
30.3 µM, […]
  Percent Effect: -84.86%

## Cc1nc(CN2CCCC2c2noc(C(C)C)n2)oc1C (centres undefined)
30.3 µM, […]
  Percent Effect: 12.42%
10 mM, 10 mM as filed; unlikely as a test dose
  Percent Effect: -15.34%

## Cc1ccc(N(Cc2ccco2)C(=O)CC2=NN(C)C(=O)C2)cc1
30 µM, 30.03 µM
  Percent Effect: -11.27%

## COCC1N(C(=O)c2ccc3c(c2)OCCCO3)[C@H]2CC[C@]1(O)CC2 (some centres undefined)
30.3 µM, […]
  Percent Effect: -35.32%

## O=C(NCc1ccc(-c2ccn[nH]2)cc1)N1CCC(N2CCCC2)C1 (centres undefined)
30 µM, 30.03 µM
  Percent Effect: 50.84%

## NC(=O)C1CCN(C(=O)NCc2ccc(-c3ccn[nH]3)cc2)CC1
30.3 µM, […]
  Percent Effect: -25.22%

## CNC(=O)C1CCN(C(=O)NCc2ccc(-c3ccn[nH]3)cc2)CC1
30.3 µM, […]
  Percent Effect: -16.44%

## CN(C)C(=O)CC1CC2(CCN(Cc3ccoc3)CC2)c2ccccc21.O=C(O)C(F)(F)F (centres undefined)
30 µM, 30.03 µM
  Percent Effect: -22.74%

## CC(C)n1cnnc1CCNCc1cn(CCC(N)=O)c2ccccc12
30.3 µM, […]
  Percent Effect: -18.24%

## CC(NCc1cn(CCC(N)=O)c2ccccc12)c1nncn1C (centres undefined)
30.3 µM, […]
  Percent Effect: -49.32%

## Cc1ccc(C(C)NCc2cn(CCC(N)=O)c3ccccc23)cc1C (centres undefined)
30.3 µM, […]
  Percent Effect: 96.45%

## CC(CN1CCC2(CC1)N=C(c1cccnc1)NC2=O)c1ccccc1 (centres undefined)
30 µM, 30.03 µM
  Percent Effect: 6.734%

## COCC1CC2(CCN(C(=O)c3occc3C)CC2)CN1C(C)C.O=C(O)C(F)(F)F (centres undefined)
30.3 µM, […]
  Percent Effect: -8.924%

## CCCc1noc(CN2CCCC2c2noc(C3CC3)n2)n1 (centres undefined)
30.3 µM, […]
  Percent Effect: -16.45%

## CCCc1noc(CCC(=O)N2CCCC2c2ccsc2)n1 (centres undefined)
30 µM, 30.03 µM
  Percent Effect: -44.02%

## CCCc1noc(CN2CCCC2c2ccsc2)n1 (centres undefined)
30 µM, 30.03 µM
  Percent Effect: 55.39%

## CS(=O)(=O)NCc1cnc2n1CCN(Cc1cccs1)CC2.O=C(O)C(F)(F)F
30 µM, 30.03 µM
  Percent Effect: -2.909%

## O=C(O)[C@@H]1CN(C(=O)CCCc2ccc(F)cc2)C[C@H]1C1CC1
30 µM, 30.03 µM
  Percent Effect: -8.475%

## N[C@H]1CN(C(=O)CCCc2ccc(F)cc2)C[C@@H]1C1CC1
30 µM, 30.03 µM
  Percent Effect: 79.67%

## CN(C)[C@H]1CN(C(=O)CCCc2ccc(F)cc2)C[C@@H]1C1CC1
30 µM, 30.03 µM
  Percent Effect: 21.51%

## O=C(NCc1cccs1)[C@@H]1CC[C@@H]2[C@@H](CCN2c2ncccn2)O1.O=C(O)C(F)(F)F
30 µM, 30.03 µM
  Percent Effect: -28.93%

## CCC(Nc1ncccn1)c1cccnc1 (centres undefined)
30 µM, 30.03 µM
  Percent Effect: -16.09%

## COc1ccc(C(CN2CCN(C)CC2)Nc2ncccn2)cc1 (centres undefined)
30 µM, 30.03 µM
  Percent Effect: -24.12%

## CCC(Nc1ncccn1)c1ccc(OC)cc1 (centres undefined)
30 µM, 30.03 µM
  Percent Effect: 62.75%

## CCC(C)Oc1ccc(CNCCNS(C)(=O)=O)cc1Cl (centres undefined)
30 µM, 30.03 µM
  Percent Effect: 0.13%

## O=C(O)C(F)(F)F.O=C(O)C(F)(F)F.O=C1CC(c2ccncc2)C2(CCN(CCc3ccccc3)CC2)N1 (centres undefined)
30 µM, 30.03 µM
  Percent Effect: 36.79%

## CS(=O)(=O)N1CCC2(CC1)CC(NCC1CC1)c1ccccc12.O=C(O)C(F)(F)F (centres undefined)
30.3 µM, […]
  Percent Effect: 3.499%

## CN1CC2(CCCN(Cc3ccc(Oc4ccccc4)cc3)C2)OC1=O (centres undefined)
30 µM, 30.03 µM
  Percent Effect: -7.898%

## CN(Cc1cc(Br)cn1C)C(=O)Cc1cccc(O)c1
30 µM, 30.03 µM
  Percent Effect: -57.62%

## CN(Cc1cc(Br)cn1C)C(=O)c1cccnc1
30 µM, 30.03 µM
  Percent Effect: -39.03%

## CN(Cc1cc(Br)cn1C)C(=O)Cc1cccnc1
30 µM, 30.03 µM
  Percent Effect: 102.7%

## COc1ccc(CN2CC[C@H]3[C@H]2CC(=O)N3Cc2cccc(C)n2)cc1.O=C(O)C(F)(F)F.O=C(O)C(F)(F)F
30.3 µM, […]
  Percent Effect: -40.33%

## Cc1cc(N2CCN(C(=O)c3cc(Cl)c[nH]3)CC2)nc(N)n1
30 µM, 30.03 µM
  Percent Effect: 109.2%

## Cc1cc(N2CCN(C(=O)c3cc(Cl)c[nH]3)CC2)nc(C)n1
30 µM, 30.03 µM
  Percent Effect: -21.87%

## Cc1cc(N2CCN(C(=O)c3cc(Cl)c[nH]3)CC2)nc(C(C)C)n1
30 µM, 30.03 µM
  Percent Effect: -55.97%

## Cc1ccc(CN(CCCN(C)C)Cc2cnc(C)n2C)o1.O=C(O)CC(O)(CC(=O)O)C(=O)O
30.3 µM, […]
  Percent Effect: -2.378%

## CCn1c(C(=O)N2CCN(CC[S+](C)[O-])CC2)cc2ccccc21 (centres undefined)
10 µM
  Percent Effect: -31.07%

## CC(=O)c1ccc(NC(=O)NCc2cccc(N(C)C)n2)cc1C
30 µM, 30.03 µM
  Percent Effect: -17.1%

## COc1ccc(C)c(NC(=O)NCc2cccc(N(C)C)n2)c1
30.3 µM, […]
  Percent Effect: -277.4%

## CN(C)c1cccc(CNC(=O)Nc2cc(C#N)ccc2Cl)n1
30.3 µM, […]
  Percent Effect: -223.5%

## COc1cc(F)cc(NC(=O)NCc2cccc(N(C)C)n2)c1
30.3 µM, […]
  Percent Effect: -613%

## COCc1c(Cl)cccc1NC(=O)NCc1cccc(N(C)C)n1
30.3 µM, […]
  Percent Effect: 55.78%

## COc1ccc(NC(=O)NCc2cccc(N(C)C)n2)c(Cl)c1
30.3 µM, […]
  Percent Effect: 103.9%

## N#Cc1cccc(C(=O)N2CCC3(CCC(=O)N(C4CC4)C3)CC2)c1
30 µM, 30.03 µM
  Percent Effect: -3.327%

## O=C(O)C(F)(F)F.c1ccc(CN2CCc3c(CNc4nccs4)n[nH]c3C2)nc1
30 µM, 30.03 µM
  Percent Effect: -34.93%

## Cc1ccn(CCC(=O)N2CCCC2c2nnc(-c3scnc3C)o2)n1 (centres undefined)
30.3 µM, […]
  Percent Effect: -1.608%

## Cc1cnc(-c2nc(C3CCCN(Cc4ccccc4C)C3)no2)cn1.Cl (centres undefined)
30.3 µM, […]
  Percent Effect: -19.46%

## Cn1ccc2c(-c3cc(N)nc(N4CCOCC4)n3)ccnc21
30 µM, 30.03 µM
  Percent Effect: 69.92%

## Cn1ccc2c(-c3cc(N4CCOCC4)ncn3)ccnc21
30 µM, 30.03 µM
  Percent Effect: -20.01%

## CCc1cc(-c2ccnc3c2ccn3C)nc(N2CCOCC2)n1
30 µM, 30.03 µM
  Percent Effect: -28.1%

## CCNc1nc(C(=O)N(C)Cc2nc(CC)no2)cs1
30 µM, 30.03 µM
  Percent Effect: -27.33%

## CC(C)c1nc(C2CCCN2c2ccnc(C3CCCC3)n2)no1 (centres undefined)
30.3 µM, […]
  Percent Effect: -51.91%

## CC(C)c1nc(C2CCCN2c2cnc3ccccc3n2)no1 (centres undefined)
30.3 µM, […]
  Percent Effect: -0.9034%

## CC(C)c1nc(C2CCCN2c2cnc3cc(F)c(F)cc3n2)no1 (centres undefined)
30.3 µM, […]
  Percent Effect: 85.34%

## Cc1noc(C)c1CN1CCc2ncnc(-c3ccoc3)c2CC1.O=C(O)C(F)(F)F
30.3 µM, […]
  Percent Effect: -51.79%

## COc1cc(C#N)ccc1OC12CCCN(CC1)C2 (centres undefined)
30 µM, 30.03 µM
  Percent Effect: -13.64%

## c1ccc(Oc2ccc(OC34CCCN(CC3)C4)cc2)cc1 (centres undefined)
30.3 µM, […]
  Percent Effect: 99.82%

## O=c1[nH]nc(CNCc2ccc(OC34CCCN(CC3)C4)cc2)[nH]1 (centres undefined)
30 µM, 30.03 µM
  Percent Effect: -0.5692%

## c1ccc(Oc2cccc(OC34CCCN(CC3)C4)c2)cc1 (centres undefined)
30.3 µM, […]
  Percent Effect: 99.26%

## Cc1nc(CNCc2cccc(OC34CCCN(CC3)C4)c2)n[nH]1 (centres undefined)
30 µM, 30.03 µM
  Percent Effect: 3.883%

## Cc1cnccc1CNCc1ccc(OC23CCCN(CC2)C3)cc1 (centres undefined)
30 µM, 30.03 µM
  Percent Effect: 6.423%

## Cl.O=C(Nc1cccc(CNCc2cccs2)c1)C1CC1
10 µM
  Percent Effect: -25.65%

## O=C(CC1CCC2(CC1)CCN(Cc1ccncc1)CC2)N1CCCC1.O=C(O)C(F)(F)F
30.3 µM, […]
  Percent Effect: -30.07%
